# Bioassay records as filed in PubChem.
# Sampled rows, rich in hits. Any-hit rate of the full collection: about 10%.
# G9a block: blocks human histone lysine methyltransferase G9a | Q96KQ7 | hit rate 8.8% among 350,000 | AID 504332 | Potency, µM (highest dose often 102 µM), for inactives: top-dose activity, negative = inhibition, hits mostly inhibitors | G9a H3K9 monomethylation, AlphaScreen, 2 h; note: potency is the fitted concentration of half-maximal effect; % is set by controls: 0 for no effect and ±100 for the full control effect; nearly all actives have a fitted effect of over 75% in size
# Target sequence (Q96KQ7 913-1193 limits assumed): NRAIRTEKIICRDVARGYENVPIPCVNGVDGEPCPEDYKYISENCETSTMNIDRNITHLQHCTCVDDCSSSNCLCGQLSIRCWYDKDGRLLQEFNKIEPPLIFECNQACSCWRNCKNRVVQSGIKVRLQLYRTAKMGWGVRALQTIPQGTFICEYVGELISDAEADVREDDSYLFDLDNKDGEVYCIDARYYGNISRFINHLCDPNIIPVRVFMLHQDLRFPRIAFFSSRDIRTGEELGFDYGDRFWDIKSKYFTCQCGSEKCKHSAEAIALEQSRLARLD
#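 Chemiluminescent proximity detection of H3K9 monomethylation, read after 10 min bead incubation in the dark. Reaction: 20 nM G9a, 500 nM biotin-H3K9 peptide, 20 uM SAM cofactor, 2 h, room temperature, following 15 min enzyme-compound preincubation.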
# CtBP-E1A inh: blocks the CtBP interaction with E1A; activity change, % (no concentration beside the values); AlphaScreen GST-E1A/His-CtBP binding, 1536-well; stronger effect = lower value; AID 651724; hit rate 0.49% among 340,000; in the data active = activity change below about -65%; inconclusive = mostly about -30% to -63%; note: % is set by controls: 0 for no effect and ±100 for the full control effect
#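 GST-E1A and His-tagged CtBP (125 nM each as 5X stock) were preincubated with pin-transferred compound for 2 h at 37 °C in the dark, then glutathione donor and nickel acceptor beads were added for 1 h before AlphaScreen reading.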
# HP1b chromo inh: inhibitors of HP1-beta chromodomain binding to methylated histone tails; AlphaScreen HP1-beta / biotin-H3K9me3 peptide binding; Potency, µM (top dose mostly 114 µM), inactives show at the top dose activity change, negative = inhibition, hits mostly inhibitors; hit rate 0.56% among 390,000; AID 540317; note: potency is the fitted concentration of half-maximal effect; nearly all actives have a fitted effect of over 70% in size
# Target sequence (P83916 whole entry, looked up): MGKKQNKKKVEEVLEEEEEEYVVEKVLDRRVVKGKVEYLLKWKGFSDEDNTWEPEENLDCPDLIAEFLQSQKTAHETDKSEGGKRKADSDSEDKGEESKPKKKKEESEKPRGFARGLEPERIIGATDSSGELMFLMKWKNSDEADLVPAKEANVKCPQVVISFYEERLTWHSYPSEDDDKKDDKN
#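 HP1-beta protein (50 nM final) preincubated 30 min at room temperature with biotinylated H3(1-18)K9me3 peptide (50 nM) in PBS pH 7.4, 0.01% Tween-20, then compound added for 30 min. AlphaScreen streptavidin donor/nickel chelate acceptor beads (10 ug/mL final), 30 min dark, luminescence read.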
# BAZ2B block: BAZ2B (human) inhibition; hit rate 4.4% among 360,000; Potency, µM (titrated, usually from 114 µM), without a hit: at the highest dose activity change, negative = inhibition, usual class: inhibitors; AID 504333; AlphaScreen BAZ2B-H3K14Ac peptide displacement; note: potency is the fitted concentration of half-maximal effect; % is set by controls: 0 for no effect and ±100 for the full control effect; nearly all actives have a fitted effect of over 60% in size
#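 Protein-peptide AlphaScreen: BAZ2B 50 nM, b-H3K14Ac 50 nM, 1x PBS pH 7.4 + 0.01% Tween-20. Preincubation 30 min RT; cpd 30 min RT (top 110 uM); beads 20 min RT, light-protected.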
# Six1-Eya2 inh: inhibitors of human Six1/Eya2 interaction; Q15475+O00167; AlphaScreen GST-Six1/His-Eya2 binding, biochemical; stronger effect = lower value; activity change, % (test concentration not listed); hit rate 0.56% among 360,000; in the data active = activity change below about -65%; inconclusive = mostly about -30% to -63%; note: % is set by controls: 0 for no effect and ±100 for the full control effect
#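 Six1/Eya2 binding was read as AlphaScreen signal after compounds were pinned into GST-Six1 plus His-tagged Eya2 (5X stock 250/500 nM) in pH 8.0 Tris/NaCl/TCEP buffer, beads added, then incubated 1 h, 37 C, dark.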
# JMJD2A Tudor inh: blocks the human JMJD2A Tudor domain; AlphaScreen JMJD2A-Tudor / H3K4me3 peptide binding; Potency, µM (highest dose often 114 µM), without a hit: at the highest dose activity change, negative = inhibition, usual class: inhibitors; hit rate 4.4% among 390,000; AID 504339; note: potency is the fitted concentration of half-maximal effect; % is set by controls: 0 for no effect and ±100 for the full control effect; nearly all actives have a fitted effect of over 50% in size
# * = called active by the depositor; ? = inconclusive; . = not tested or not shown; [ ] = another dose, or the depositor's remark. Unless noted, calls come from the whole dose curve; as a rule, active = well fitted inhibition curve with a large enough effect; inconclusive = small, poorly fitted or top-dose-only effect; inactive = no such curve, though single readings can be large or run the other way.
SMILES,G9a block,CtBP-E1A inh,HP1b chromo inh,BAZ2B block,Six1-Eya2 inh,JMJD2A Tudor inh
CC1(C)Cc2c(C#N)c(SCC(=O)c3ccccc3)nc(N3CCOCC3)c2CO1,22µM*,?,-7%,-31%,-14,63µM*
Nc1ccc2nc(-c3ccccc3)[nH]c2c1,-10%[59 µM],-15,-3%,?,-2,-34%
CC1CCc2c(sc3[nH]c(=S)n(C)c(=O)c23)C1 (centres undefined),3.5µM*,-1,?,5%,3,?
CC(C)c1ccc(NC(=O)C(C)N(c2ccccc2)S(C)(=O)=O)cc1 (centres undefined),?,.,17%,3%,.,-6%
COc1ccccc1CNC(=O)Cn1c(=O)oc2cc(S(=O)(=O)NCc3ccccc3)ccc21,5%[59 µM],.,23%,-4%,.,-19%
O=C(C1CCN(S(=O)(=O)c2ccccc2)CC1)N1CCCCC1,27%,5,14%,-11%,1,8%
CC(=O)N1CCN(c2ccc(NS(=O)(=O)c3ccc(C)cc3)cc2)CC1,45µM*,4,9%,-15%,3,-26%
Cc1cccc(Nc2nnc(-c3ccc(C)c(S(=O)(=O)N4CCN(C)CC4)c3)c3ccccc23)c1,18µM*,.,3%,?,.,-33%
Cc1cc(SCC(=O)c2ccc(Cl)cc2)nc(=O)[nH]1,?,-19,-18%,-27%,-3,?
O=C(/C=C/c1ccccc1)Oc1cccc(C(=S)N2CCOCC2)c1,40µM*,-5,-12%,0%,-69*,-13%
CCOC(=O)c1c(-c2ccccc2)oc2ccc(N(C(C)=O)S(=O)(=O)c3ccc(CC)cc3)cc12,6%[59 µM],.,18%,-12%,.,-1%
Nc1cccc(-c2nc3ccc(C(=O)c4ccccc4)cc3[nH]2)c1,.,.,-11%,50µM*,-5,?
COc1cccc(CNc2nc3ccc(C)cc3n3cnnc23)c1,-2%,.,37%,-2%,2,-9%
COc1ccccc1-c1nc(C#N)c(NCc2ccc(F)cc2)o1,?,-13,?,50µM*,-16,-34%
COc1ccc(Nc2nc(=O)c3cc([N+](=O)[O-])ccc3s2)cc1,?,1,42%,79µM*,2,-21%
O=C1CC(SC2=NCCS2)C(=O)N1c1ccc(Br)cc1 (centres undefined),45µM*,2,53%,-3%,-6,6%[57.1 µM]
CCC1=NN(C(=O)c2cccc(Br)c2)C(O)(c2ccc(Br)cc2)C1 (centres undefined),26%[59 µM],-7,2%,40µM*,-9,?
O=C(N/N=C/c1ccc([N+](=O)[O-])o1)C1CCCC1,-2%[0.501 µM],0,26%,-15%,1,-15%
Cc1cnc(=O)[nH]c1SCc1ccc(C(F)(F)F)cc1,-1%[59 µM],0,35%,0%,0,2%
CCC1=Nc2ccccc2NC2=C1C(=O)CCC2,?,0,2%,50µM*,14,-38%
Cc1ccc(N(Cc2cccs2)C(=O)c2ccccc2)cc1,8%[59 µM],.,106%,24%,.,64%
CC(C)(C)C1CCC2(CC1)SCC(=O)N2c1ccccc1 (centres undefined),21%,7,25%,-28%[57.1 µM],0,-6%
COc1ccc2[nH]c(C(=O)N3CCCN(Cc4ccc(F)cc4)CC3)cc2c1,50µM*,-23,-29%,-32%,-5,?
COc1ccc(C(=O)Nc2nc(N)n(-c3ccccc3)n2)cc1OC,35%,0,28%,?,-2,-26%
CC(C)(C)Cc1nnc(NC(=O)CSc2ccccc2)s1,4.5µM*,8,?,?,0,56µM*
SMILES,G9a block,CtBP-E1A inh,HP1b chromo inh,BAZ2B block,Six1-Eya2 inh,JMJD2A Tudor inh
CCCNC(=O)c1ccc2snnc2c1,2%[59 µM],-2,20%,-4%,-8,0%
O=C(CSc1nc(-c2cccs2)nc2cc(=O)[nH]n12)Nc1ccccc1Cl,28%[59 µM],.,20%,79µM*,.,?
CCC(=O)OCc1cnc(C)c2oc(=O)c(C(=O)Nc3ccccc3C(F)(F)F)cc12,12%[12.7 µM],.,18%,-5%,.,-4%
COc1ccc(OC)c(/C=C/C(=O)Nc2ccc(C(=O)OCCC(C)C)cc2)c1,91%[59 µM],.,73%,31%,.,26%
CCOc1ccccc1OCCCNCc1ccco1,?,3,?,-11%,6,28µM*
COc1cccc(/C=N/Nc2cc(Cl)nc(C)n2)c1O,-10%,.,49%,1%,-9,-18%
Cc1ccc(N2CCN(C(=S)c3ccc(-c4ccccc4[N+](=O)[O-])o3)CC2)cc1,7.1µM*,?,14µM*,10µM*,?,32µM*
O=C(c1ccc2c(c1)N(Cc1ccc(Cl)cc1)C(=O)c1ccccc1S2=O)N1CCOCC1 (centres undefined),-34%[59 µM],.,21%,-17%,.,-16%
Cc1c(C(=O)NCc2ccc(Cl)cc2)sc2nc3n(c(=O)c12)CCCC3,11µM*,.,115%,-23%,.,9%
CCOC(=O)c1cccc(NC(=O)CSc2nc3cc4ccccc4cc3[nH]2)c1,?,.,36%,0%,.,-12%
O=[N+]([O-])c1cccc(-c2cnc3ccccc3n2)c1,-23%,.,21%,-10%,-3,-13%
O=C(c1cccn1-c1nnc(N2CCCC2)s1)N1CCN(c2ccc(Cl)cc2)CC1,-33%[59 µM],.,10%,?,.,-23%
C/C(=N\NC(=O)c1cc(-c2cccnc2)nc2ccccc12)c1ccc(O)cc1O,0%[59 µM],-2,16%,-1%,-74*,-11%
O=C(CN1CCN(c2ccc(O)cc2)CC1)Nc1ccc(S(=O)(=O)N2CCCC2)cc1,.,-7,?,.,-8,50µM*
O=C(CCCN1C(=O)/C(=C/c2cccc(Br)c2)SC1=S)N1CCOCC1,?,-8,?,-23%,-20,?
Cc1cc(C)c2nc(NC(=O)C3CC(=O)N(Cc4ccco4)C3)sc2c1 (centres undefined),-26%[59 µM],?,?,40µM*,?,?
O=C(O)CC1S/C(=N/N=C/c2ccc(-c3ccccc3[N+](=O)[O-])o2)NC1=O (centres undefined),-42%[2.33 µM],-15,4%,50µM*,-5,?
COc1ccc2[nH]c3c4c(ccc3c2c1)C(=O)C=CC4=O,.,-12,?,40µM*,-17,?
Cc1cc(Cl)ccc1OCC(=O)N[C@@H](Cc1ccccc1)c1nc2ccccc2[nH]1,?,14,34%,56µM*,15,-17%
O=C1NC(=S)SC1=Cc1ccccc1Cl,.,?,?,.,-7,?
CC(=O)NC(=S)Nc1ccccc1N1CCCCC1,50µM*,-7,26%[57 µM],-27%,-10,-8%
